Screening data: PubChem, National Center for Advancing Translational Sciences (NCATS)
This is a sample that favours compounds with a hit; in the whole collection about 6.9% have one here.
S-ASM inh: Inhibitors of Secretory Acid Sphingomyelinase (S-ASM): qHTS; Sphingomyelin phosphodiesterase (Homo sapiens), P17405; 340,000 tested, 0.006% active; placental ASM, HMU-PC fluorogenic substrate, 60 min; Potency, µM (highest dose often 57.5 µM), actives largely listed as inhibitors
Target sequence (P17405 47-631 limits assumed): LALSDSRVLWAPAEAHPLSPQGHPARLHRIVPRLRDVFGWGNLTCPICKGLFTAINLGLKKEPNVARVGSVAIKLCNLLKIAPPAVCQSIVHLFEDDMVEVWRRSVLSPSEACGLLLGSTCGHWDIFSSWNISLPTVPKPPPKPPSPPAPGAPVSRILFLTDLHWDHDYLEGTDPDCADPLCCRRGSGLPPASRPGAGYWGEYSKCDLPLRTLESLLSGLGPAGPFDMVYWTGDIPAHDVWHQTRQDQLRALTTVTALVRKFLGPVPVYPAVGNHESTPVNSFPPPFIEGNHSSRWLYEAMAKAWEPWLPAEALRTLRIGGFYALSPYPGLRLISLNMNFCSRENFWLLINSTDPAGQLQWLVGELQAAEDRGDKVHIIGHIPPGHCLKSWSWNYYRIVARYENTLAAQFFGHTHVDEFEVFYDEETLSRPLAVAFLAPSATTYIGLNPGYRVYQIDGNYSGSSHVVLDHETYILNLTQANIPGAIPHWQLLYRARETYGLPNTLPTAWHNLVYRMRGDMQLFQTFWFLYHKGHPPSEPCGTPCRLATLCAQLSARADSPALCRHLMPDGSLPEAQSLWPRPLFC
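Human placenta-derived ASM preincubated with compound 10 min at room temperature, then reacted with 9 uM (final) fluorogenic HMU-PC substrate for 60 min at 37 C. Stop solution raises pH to 10; fluorescence read at Ex 386/Em 447 nm.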
SW480 rerep: A quantitative high throughput screen for small molecules that induce DNA re-replication in SW480 colon adenocarcinoma cells; SW480 DNA re-replication, Hoechst DNA content imaging, 48 h; 340,000 tested, 1.8% active; Potency, µM (highest dose often 46.1 µM), hits mostly activators; note: nearly all actives have a fitted effect of over 55% in size
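Image-based read-out: total Hoechst fluorescence of nuclei (405 nm excitation, 500-530 nm emission), with hits raising the fraction of high-intensity nuclei. SW480 colon cells incubated 48 hr with compounds at 37 C.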
Giardia kill: Small Molecules that selectively kill Giardia lamblia: qHTS; Giardia lamblia trophozoite viability; activity change, % at 7.66 µM, hits read low; 340,000 tested, 0.15% active; in the data active = activity change below about -80%; inconclusive = between about -30% and that limit;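 note: parasites exposed to compound for two days anaerobically before the ATP read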
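Luminescence from cellular ATP indicates surviving trophozoites (100 cells/well) following 48 hrs anaerobic compound treatment at 37 deg C; signal develops 15-30 min at room temperature.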
KB-V1 cytotox: qHTS assay for MDR1-selective chemotherapeutics: Primary screen using the drug-selected MDR subline cells KB-V1. KB-V1 MDR cells viability, CellTiter-Glo, 72 h. Potency, µM (doses to about 46.1 µM), most hits filed as cytotoxic. 400,000 tested, 3.4% active. AID 1347076, 2019; note: nearly all actives have a fitted effect of over 60% in size
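In this primary screen, KB-V1 cells overexpressing P-gp are incubated with library compounds (lowest to highest concentration) for 72 h at 37 degrees C before a luminescent ATP viability read.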
MCF10A rereplic: A quantitative high throughput screen for small molecules that induce DNA re-replication in MCF 10a normal breast cells | Potency, µM (highest dose often 46.1 µM), hits mostly activators | MCF 10A DNA re-replication, Hoechst nuclear intensity, 48 h | 350,000 tested, 2.9% active | AID 624296, 2012; note: nearly all actives have a fitted effect of over 50% in size
KB-3-1 tox: qHTS assay for MDR1-selective chemotherapeutics: Primary screen using the parental adenocarcinoma cell KB-3-1; AID 1347075, 2019; 400,000 tested, 1.4% active; Potency, µM (titrated, usually from 46.1 µM), actives largely listed as cytotoxic; KB-3-1 viability, CellTiter-Glo ATP luminescence, 72 h; note: nearly all actives have a fitted effect of over 60% in size
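Cytotoxicity in the drug-sensitive parental line KB-3-1 was scored as loss of CellTiter-Glo luminescence following 72 h incubation with compound. Values come from curve fitting of normalized concentration-response data.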
Large screens that a line does not name were inactive. Unless noted, calls come from the whole dose curve; as a rule, active = well fitted curve in the direction sought with a large enough effect; inconclusive = small, poorly fitted or top-dose-only effect, or another doubt; inactive = no such curve, though single readings can be large; an effect the other way counts as inactive or inconclusive.

Cc1ccc(C)c(-n2c(-c3csc(C)c3)n[nH]c2=S)c1	SW480 rerep inconclusive, KB-V1 cytotox 18.4µM
O=C(Cc1ccc([N+](=O)[O-])cc1)Oc1ccccc1	none
CCc1ccccc1N(C)C	none (no result: S-ASM inh, SW480 rerep, Giardia kill, MCF10A rereplic)
N#Cc1c(N)nc(N)nc1Nc1ccc(Br)cc1	KB-V1 cytotox 13µM, KB-3-1 tox inconclusive
CCCCn1c(=N)n(CCOc2ccc(C)cc2)c2ccccc21	SW480 rerep 18.4µM, KB-V1 cytotox inconclusive, MCF10A rereplic inconclusive, KB-3-1 tox inconclusive
COc1ccc(-c2c(C#N)c(N)nc3sc(C(=O)c4ccccc4)c(N)c23)cc1	KB-V1 cytotox 4.1µM, MCF10A rereplic inconclusive
CCCC/C=C/[C@H](c1ccccc1)[C@H](CO)Cc1ccc([N+](=O)[O-])cc1	none (no result: S-ASM inh, SW480 rerep, KB-V1 cytotox, MCF10A rereplic, KB-3-1 tox)
CC(=O)Nc1nonc1-c1nnc(SCC(=O)Nc2c(C)cccc2C)n1-c1ccccc1	none (no result: S-ASM inh, SW480 rerep, Giardia kill, MCF10A rereplic)
COC(=O)c1ccc(Cn2c(SCc3ccc(F)cc3)nc3ccncc32)cc1	none (no result: S-ASM inh, SW480 rerep, Giardia kill, MCF10A rereplic)
Cc1cc(C)c2oc(-c3ccc(C)c(NC(=S)NC(=O)c4cccs4)c3)nc2c1	MCF10A rereplic 9.2µM
Cn1ncc2c(Nc3ccccc3Cl)nc(Cl)nc21	none
COc1ccc(S(=O)(=O)N2CCN(C(=O)c3ccc([N+](=O)[O-])o3)CC2)cc1	SW480 rerep inconclusive, Giardia kill inconclusive, MCF10A rereplic inconclusive
CN(C)CCCNc1ccc(-c2cc(Nc3cccc(Cl)c3)ncn2)cn1	SW480 rerep inconclusive, MCF10A rereplic 21µM
CCOC(=O)[C@H]1[C@H]2COc3ccc(OC)cc3[C@@H]2N2C(=O)c3cc(OC)ccc3NC(=O)[C@@]12C	SW480 rerep 6.5µM, KB-V1 cytotox inconclusive
CN1/C(=C\C=N\O)C(C)(C)c2ccccc21	none
Cc1cc(C)c2nc(NNC(=O)c3ccc(S(=O)(=O)N4CCCCC4)cc3)sc2c1	SW480 rerep inconclusive, MCF10A rereplic inconclusive, KB-3-1 tox inconclusive
CCSC1=N/C(=C\c2ccccc2)C(=O)N1	none
Cc1[nH]c2ccccc2c1C(=O)C(=O)N1CCN(c2ccccc2Cl)CC1	MCF10A rereplic inconclusive
Nc1nc2c(-c3ccc(Br)cc3)nnn2c2ccccc12	SW480 rerep 10µM, MCF10A rereplic 5.2µM
Cc1ccc(Cn2ncc(Cl)c(Cl)c2=O)cc1	SW480 rerep inconclusive, MCF10A rereplic inconclusive
OCCN=C1CCCc2c1[nH]c1ccc(Br)cc21	KB-V1 cytotox 0.33µM, KB-3-1 tox 1µM
O=C(CCl)NNC(=O)c1c(O)c2ccccc2[nH]c1=O	SW480 rerep inconclusive, KB-V1 cytotox inconclusive, KB-3-1 tox 15µM
Cc1cc(C)cc(CC(Cc2nc3ccccc3[nH]2)c2nc3ccccc3[nH]2)c1 (centres undefined)	MCF10A rereplic inconclusive, KB-3-1 tox 16µM
COC(=O)CCNC(=O)N1CCN(c2nnc(C)c3c(C)n(-c4ccc(Cl)cc4)nc23)CC1	none (no result: S-ASM inh, SW480 rerep, Giardia kill, MCF10A rereplic)
COc1cccc(-c2nn(-c3ccc(C)cc3)cc2C(=O)N(C)CC(=O)Nc2cccc(F)c2)c1	MCF10A rereplic inconclusive, KB-3-1 tox inconclusive
COc1ccc(-c2csc(/C(C#N)=C/Nc3ccc4c(c3)OCCO4)n2)cc1	SW480 rerep 2.3µM, MCF10A rereplic 2.1µM
COc1ccc(-c2c3c(=O)n(C)c(=O)n(C)c3cn2Cc2ccccn2)cc1	SW480 rerep inconclusive, MCF10A rereplic 18.4µM
CCOc1ccccc1N(C(=O)c1snc(C(N)=O)c1N)C(C(=O)NC1CCCC1)c1cccs1 (centres undefined)	SW480 rerep inconclusive, KB-V1 cytotox inconclusive, MCF10A rereplic inconclusive
O=S(=O)(Nc1ccc(C(O)(C(F)(F)F)C(F)(F)F)cc1)c1cccc2cccnc12	none (no result: S-ASM inh, SW480 rerep, Giardia kill, MCF10A rereplic)
CN(C1CCCCC1)S(=O)(=O)c1ccc(S(=O)(=O)N2CCCC2)cc1	KB-V1 cytotox inconclusive
Cc1occc1C(=O)N1CCN(c2ccc(Cl)c(Cl)c2)CC1	KB-V1 cytotox 23.1µM
